Reference: PubChem BioAssay (NCATS)
Records with an inconclusive call do not appear. A number with no mark means an inactive call. Calls of active or inactive are those of the source. Calls follow the shape of the dose curve; as a rule, active = well fitted inhibition curve with a large enough effect; inconclusive = small, poorly fitted or top-dose-only effect; inactive = no such curve, though single readings can be large or run the other way.

system: Zika virus NS2B-NS3 protease (linked construct); assay: Primary screen NINDS Rhodamine qHTS for Zika virus inhibitors (AID 1347160); details: purified NS2B-NS3 protease, Rhodamine110 substrate fluorescence; series mostly up to 57.1 µM; activity change, negative = inhibition: at the top concentration; also: nearly all actives have a fitted effect of over 55% in size
How it was run: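 Percent inhibition, normalized to uninhibited and enzyme-free controls, is fitted to a 4-parameter Hill equation. Fluorescence change comes from a 15-min cleavage of 1.5 microM bis-peptide Rhodamine110 substrate by 25 nM linked NS2B-NS3 at room temperature.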
% is scaled to controls: 0 for no effect and ±100 for the full control effect.

First: CC(F)(F)CN1CCOc2c(nn(-c3ccccc3Cl)c2-c2ccc(Cl)cc2)C1=O
Second: O=C(Nc1ccccc1Br)NC1CCN(c2ccc(C(F)(F)F)cn2)C1 (stereo not given)
The “activity change, negative = inhibition” value of the first is lower: -10.1% for the first, -7.78% for the second.

Compared with `CC(C)c1cccc(C(C)C)c1NC(=O)Nc1ccc(Sc2ccc([N+](=O)[O-])cc2)cc1`, `N#Cc1ccc(-c2ccc(S(=O)(=O)Nc3cccc(N)n3)cc2)cc1` is higher in “activity change, negative = inhibition” value: -3.66% for the first, 1.1% for the second.

Compared with `O=C(Nc1ccc(C(O)(C(F)(F)F)C(F)(F)F)cc1)c1ccc(C(F)(F)F)cc1`, `CN1c2c(nc(N)[nH]c2=O)NC[C@@H]1CNc1ccc(C(=O)N[C@@H](CCC(=O)O)C(=O)O)cc1` is higher in “activity change, negative = inhibition” value: 1.05% for the first, 34.7% for the second.

Going from `CCC(CC)Nc1nc(C)c(-c2ccc(OC(F)(F)F)cc2OC)nc1OC` to `COc1cc(C(C)C)c(Oc2cnc(N)nc2N)cc1I`, the “activity change, negative = inhibition” value rises from 3.57% to 15%.

Compared with `NC(=O)c1cccc2[nH]c(-c3ccc(C4CCCN4)cc3F)nc12` (stereo not given), `Cc1nc(C#Cc2ccnc(Cl)c2)c(C)n1-c1ccc(F)cc1` is lower in “activity change, negative = inhibition” value: 42.3% for the first, 15.6% for the second.

First: C=C1C(=O)OC2C1CCC1(C)C(O)CCC(=C)C21 (stereo not given)
Second: C=C1CC[C@@H]2[C@](C)(CO)[C@H](O)CC[C@@]2(C)[C@@H]1C/C=C1/C(=O)OCC1O (stereo not given in full)
The “activity change, negative = inhibition” value of the first is lower: -9.6% for the first, 20.6% for the second.

First: NC(=O)N1CCC(CC(=O)N2CCC(C3c4ncc(Br)cc4CCc4cc(Cl)cc(Br)c43)CC2)CC1 (stereo not given)
Second: O=C([C@@H]1CCCN(c2ccc3[nH]c(C4(n5cc(Cl)cn5)CC4)nc3n2)C1)N1CCCC1
The “activity change, negative = inhibition” value of the first is lower: 11.4% for the first, 55.7% for the second.

Compared with `CCOC(=O)c1ccc(OCCC2CCN(c3ccc(C)nn3)CC2)cc1`, `COc1cc(/C=C2\CC[C@H]3COC[C@@H](c4cc(F)c(F)c(F)c4)N3C2=O)ccc1-n1cnc(C)c1` is higher in “activity change, negative = inhibition” value: -14.2% for the first, 43.3% for the second.

In the case of `CC(/C=C/C(=O)NO)=C\[C@@H](C)C(=O)c1ccc(N(C)C)cc1`, the “activity change, negative = inhibition” value is reported as -7.11%.

Going from `C[C@@H](O[C@H]1OCCN(Cc2nn(P(=O)(O)O)c(=O)[nH]2)[C@H]1c1ccc(F)cc1)c1cc(C(F)(F)F)cc(C(F)(F)F)c1` to `CC1(C)CC[C@]2(C(=O)O)CC[C@]3(C)C(=CCC4[C@@]5(C)C[C@@H](O)[C@H](O)[C@@](C)(CO)C5CC[C@]43C)[C@@H]2[C@@H]1O` (stereo not given in full), the “activity change, negative = inhibition” value falls from -1.33% [at 33.1 µM] to -9.91% [at 33.1 µM].

For `Nc1nc(Cl)nc2c1ncn2C1OC(CO)C(O)C1F` (stereo not given), the “outcome” value was “inactive”.
In the case of `C/C=C(/C)C(=O)O[C@H]1C=C(CO)C(=O)[C@H](OC(=O)/C(C)=C/CO)[C@H]1C(C)C`, the “outcome” value is reported as “inactive [at 33.1 µM]”.
`C=C1C(=O)OC2CC(C)C(CCC(C)=O)=CCC12` (stereo not given) was tested, and the “outcome” value was “inactive”.
In the case of `CC(C)(Cc1ccccc1)NCC(O)c1ccc(O)c(NS(C)(=O)=O)c1` (stereo not given), the “outcome” value is reported as “inactive”.
In the case of `C=C1C(=O)O[C@@H]2[C@H]3C(C)=CC(=O)C3=C(C)CC[C@@H]12`, the “outcome” value is reported as “inactive”.

With `COC(=O)C1=COC(O[C@@H]2O[C@H](CO[C@@H]3O[C@H](COC(=O)/C=C\c4ccc(O)cc4)[C@@H](O)[C@H](O)[C@H]3O)[C@@H](O)[C@H](O)[C@H]2O)C2C(CO)=CCC12` (stereo not given in full) the “activity change, negative = inhibition” value was -1.68% [at 15.1 µM].
